# This is one part of a sample in which the strongest signals are shown more often than they occur.
# B1: UDA (Urtica dioica), P11218 (protein)
# chain: MMMRFLSAVVIMSSAMAVGLVSAQRCGSQGGGGTCPALWCCSIWGWCGDSEPYCGRTCENKCWSGERSDHRCGAAVGNPPCGQDRCCSVHGWCGGGNDYCSGSKCQYRCSSSVRGPRVALSGNSTANSIGNVVVTEPLFDQMFSHRKDCPSQGFYSYHSFLVAAESFPAFGTIGDVATRKREVAAFLAHISQATSGERSDVENPHAWGLCHINTTTVTENDFCTSSDWPCAAGKKYSPRGPIQLTHNFNYGLAGQAIGEDLIQNPDLVEKDPIISFKTALWFWMSQHDNKPSCHDIVLNANSAANRIPNKGVIGNIISRAFGHDDFAVRSSSIGFYKRYCDMLGVSYGHDLKYWFDNTPSSEFQRIQMRVAA
# Legend:
# Experiment in all cases: glycan array binding signal (z-score within array); higher = stronger binding
# Settings in all cases: glycan notation: IUPAC condensed, linker removed
# [1] = molecular target: GlcNAc(a1-4)Gal(b1-4)GlcNAc
# Method in brief: (§1)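 Glycan array binding is given as a within-array Z-score, which can be read as non-binding when negative. The arrays, 3228 of them, came from the Consortium for Functional Glycomics database and were retained only where the protein sequence was available. Z-scores were averaged across arrays of the same protein sequence at different concentrations or buffers and across linkers.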
# [2] = molecular target: GlcNAc(b1-2)[GlcNAc(b1-4)]Man(a1-3)[GlcNAc(b1-2)Man(a1-6)]Man(b1-4)GlcNAc(b1-4)GlcNAc
# Method in brief: as §1
# [3] = molecular target: GlcNAc(b1-2)[GlcNAc(b1-6)]Man(a1-6)[GlcNAc(b1-2)Man(a1-3)]Man(b1-4)GlcNAc(b1-4)[Fuc(a1-6)]GlcNAc
# Method in brief: as §1
# [4] = molecular target: GlcNAc(b1-3)Gal(b1-3)GalNAc
# Method in brief: as §1
# [5] = molecular target: GlcNAc(b1-3)Gal(b1-4)GlcNAc(b1-3)Gal(b1-4)GlcNAc(b1-2)Man(a1-3)[GlcNAc(b1-3)Gal(b1-4)GlcNAc(b1-3)Gal(b1-4)GlcNAc(b1-2)Man(a1-6)]Man(b1-4)GlcNAc(b1-4)[Fuc(a1-6)]GlcNAc
# Method in brief: as §1
# [6] = molecular target: GlcNAc(b1-3)Gal(b1-4)GlcNAc(b1-3)GalNAc
# Method in brief: as §1
# GlcNAc(b1-3)Man = molecular target: GlcNAc(b1-3)Man
# Method in brief: as §1
# [7] = molecular target: GlcNAc(b1-4)GlcNAc(b1-4)GlcNAc
# Method in brief: as §1
# [8] = molecular target: GlcNAc(b1-4)GlcNAc(b1-4)GlcNAc(b1-4)GlcNAc(b1-4)GlcNAc
# Method in brief: as §1
# [9] = molecular target: GlcNAc(b1-6)Gal(b1-4)GlcNAc
# Method in brief: as §1
# Kdn(a2-3)Gal(b1-4)Glc = molecular target: Kdn(a2-3)Gal(b1-4)Glc
# Method in brief: as §1
# [10] = molecular target: Man(a1-2)Man(a1-3)[Man(a1-2)Man(a1-6)]Man(a1-6)[Man(a1-2)Man(a1-2)Man(a1-3)]Man(b1-4)GlcNAc(b1-4)GlcNAc
# Method in brief: as §1
# [11] = molecular target: Man(a1-2)Man(a1-3)[Man(a1-2)Man(a1-6)]Man(a1-6)[Man(a1-3)[Man(a1-6)]Man(a1-6)]Man(b1-4)GlcNAc(b1-4)GlcNAc
# Method in brief: as §1
# [12] = molecular target: Man(a1-2)Man(a1-3)[Man(a1-6)]Man(a1-6)[Man(a1-2)Man(a1-3)]Man(b1-4)GlcNAc(b1-4)GlcNAc
# Method in brief: as §1
# [13] = molecular target: Man(a1-2)Man(a1-6)[Man(a1-3)]Man(a1-6)[Man(a1-2)Man(a1-2)Man(a1-3)]Man(b1-4)GlcNAc(b1-4)GlcNAc
# Method in brief: as §1
# [14] = molecular target: Man(a1-3)[Man(a1-6)]Man(a1-6)[Man(a1-2)Man(a1-3)]Man(b1-4)GlcNAc(b1-4)GlcNAc
# Method in brief: as §1
# [15] = molecular target: Man(a1-3)[Man(a1-6)]Man(a1-6)[Man(a1-3)]Man(b1-4)GlcNAc(b1-4)GlcNAc
# Method in brief: as §1
# [16] = molecular target: Man(a1-3)[Man(a1-6)]Man(b1-4)GlcNAc(b1-4)GlcNAc
# Method in brief: as §1
# [17] = molecular target: Neu5Ac(a2-3)Gal(b1-3)GlcNAc
# Method in brief: as §1
# [18] = molecular target: Neu5Ac(a2-3)Gal(b1-3)GlcNAc(b1-4)Gal(b1-4)Glc
# Method in brief: as §1
# [19] = molecular target: Neu5Ac(a2-3)Gal(b1-3)[GlcNAc(b1-6)]GalNAc
# Method in brief: as §1
# [20] = molecular target: Neu5Ac(a2-3)Gal(b1-3)[Neu5Ac(a2-3)Gal(b1-4)]GlcNAc
# Method in brief: as §1
# [21] = molecular target: Neu5Ac(a2-3)Gal(b1-3)[Neu5Ac(a2-6)]GlcNAc(b1-3)[Fuc(a1-3)[Gal(b1-4)]GlcNAc(b1-6)]Gal(b1-4)Glc
# Method in brief: as §1
# [22] = molecular target: Neu5Ac(a2-3)Gal(b1-4)GlcNAc(b1-2)Man(a1-3)[GlcNAc(b1-4)][Neu5Ac(a2-3)Gal(b1-4)GlcNAc(b1-2)Man(a1-6)]Man(b1-4)GlcNAc(b1-4)GlcNAc
# Method in brief: as §1
# [23] = molecular target: Neu5Ac(a2-3)Gal(b1-4)GlcNAc(b1-2)Man(a1-3)[Neu5Ac(a2-3)Gal(b1-4)GlcNAc(b1-2)Man(a1-6)]Man(b1-4)GlcNAc(b1-4)[Fuc(a1-6)]GlcNAc
# Method in brief: as §1
# [24] = molecular target: Neu5Ac(a2-3)Gal(b1-4)GlcNAc(b1-3)Gal(b1-4)GlcNAc(b1-3)Gal(b1-4)GlcNAc(b1-2)Man(a1-3)[Neu5Ac(a2-3)Gal(b1-4)GlcNAc(b1-3)Gal(b1-4)GlcNAc(b1-3)Gal(b1-4)GlcNAc(b1-2)Man(a1-6)]GalNAc
# Method in brief: as §1
# [25] = molecular target: Neu5Ac(a2-3)Gal(b1-4)GlcNAc(b1-3)Gal(b1-4)GlcNAc(b1-3)[Neu5Ac(a2-3)Gal(b1-4)GlcNAc(b1-3)Gal(b1-4)GlcNAc(b1-6)]GalNAc
# Method in brief: as §1
# [26] = molecular target: Neu5Ac(a2-3)Gal(b1-4)[Fuc(a1-3)]GlcNAc
# Method in brief: as §1
# [27] = molecular target: Neu5Ac(a2-3)Gal(b1-4)[Fuc(a1-3)]GlcNAc(b1-3)Gal(b1-4)GlcNAc
# Method in brief: as §1
# [28] = molecular target: Neu5Ac(a2-3)[GalNAc(b1-4)]Gal(b1-4)Glc
# Method in brief: as §1
binder,measurement,setting,value
B1,glycan array binding signal (z-score),[1],0.188
same,glycan array binding signal (z-score),[2],0.083
same,glycan array binding signal (z-score),[3],-0.162
same,glycan array binding signal (z-score),[4],-0.181
same,glycan array binding signal (z-score),[5],0.026
same,glycan array binding signal (z-score),[6],-0.182
same,glycan array binding signal (z-score),GlcNAc(b1-3)Man,-0.17
same,glycan array binding signal (z-score),[7],2.6
same,glycan array binding signal (z-score),[8],2.39
same,glycan array binding signal (z-score),[9],-0.173
same,glycan array binding signal (z-score),Kdn(a2-3)Gal(b1-4)Glc,-0.168
same,glycan array binding signal (z-score),[10],4.32
same,glycan array binding signal (z-score),[11],4.79
same,glycan array binding signal (z-score),[12],4.54
same,glycan array binding signal (z-score),[13],8.27
same,glycan array binding signal (z-score),[14],10.8
same,glycan array binding signal (z-score),[15],5.89
same,glycan array binding signal (z-score),[16],6.43
same,glycan array binding signal (z-score),[17],-0.164
same,glycan array binding signal (z-score),[18],-0.174
same,glycan array binding signal (z-score),[19],-0.176
same,glycan array binding signal (z-score),[20],-0.25
same,glycan array binding signal (z-score),[21],-0.177
same,glycan array binding signal (z-score),[22],-0.174
same,glycan array binding signal (z-score),[23],-0.169
same,glycan array binding signal (z-score),[24],-0.024
same,glycan array binding signal (z-score),[25],-0.161
same,glycan array binding signal (z-score),[26],-0.19
same,glycan array binding signal (z-score),[27],-0.171
same,glycan array binding signal (z-score),[28],-0.189

# From the supplement of paper PMC8728848
